Laboratory results as given in the supplement of paper PMC9925115.
Where “and” joins values, the source holds several entries; their conditions need not be identical. Equal entries are not always repeated. Structures can show the parent of a compound that is named as a salt.

Tested on: FLX1 + dox-induced PRKAR1A G325D
Test: difference in log2 fold change of viability vs plate median (dox-induced PRKAR1A G325D minus uninduced); higher = compound less effective when PKA is inhibited
Conditions: concentration: not stated (2 or 5 uM); 5 days
Description: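 For each plate a log2 fold change vs the plate median was derived, and the values without dox were subtracted from those with dox, averaged over three biological replicates.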

Row | SMILES | difference in log2 fold change of viability
1 | CS(=O)(=O)N1CCc2c(-c3cnc(N)nc3)nc(N3CCOCC3)nc21 | 0.207
2 | CN(c1ncccc1CNc1nc(Nc2ccc3c(c2)CC(=O)N3)ncc1C(F)(F)F)S(C)(=O)=O | 0.235 and 0.428
3 | Oc1ccc(-c2nc(-c3ccc(F)cc3)c(-c3ccncc3)[nH]2)cc1 | 0.0143
4 | CN1CCN(c2cccc(Nc3nc4c(-c5ccc(S(C)(=O)=O)cc5)cccn4n3)c2)CC1 | -0.93
5 | NC(=O)Nc1cc(-c2cccc(F)c2)sc1C(=O)N[C@H]1CCCNC1 | -0.12
6 | Cc1c(CN2CCN(C(=O)[C@H](C)O)CC2)sc2c(N3CCOCC3)nc(-c3cnc(N)nc3)nc12 [Apitolisib (GDC-0980, RG7422)] | 0.628
7 | O=c1ccc2ccc(O)c(O)c2o1 [Daphnetin] | -0.062
8 | O=C1NC(=O)C(c2ccccc2[N+](=O)[O-])=C1Nc1ccc(O)c(Cl)c1 | -0.00686
9 | Nc1nc(N)c(N=O)c(OCC2CCCCC2)n1 | -0.216
10 | O=c1c(-c2ccc(O)cc2)coc2cc(O)cc(O)c12 [Genistein] | 0.126
11 | NC(=O)c1ccc(N(C(N)=O)c2c(F)cccc2F)nc1-c1ccc(F)cc1F | 0.256
12 | COC(=O)c1ccc2c(c1)NC(=O)/C2=C(\Nc1ccc(N(C)C(=O)CN2CCN(C)CC2)cc1)c1ccccc1 [Nintedanib (BIBF 1120)] | -4.27
13 | CSc1cccc(Nc2ncc3cc(-c4c(Cl)cccc4Cl)c(=O)n(C)c3n2)c1 | -0.0582
14 | COc1cc(Nc2ncc(F)c(Nc3ccc4c(n3)N(COP(=O)(O)O)C(=O)C(C)(C)O4)n2)cc(OC)c1OC [Fostamatinib (R788)] | -0.76
15 | CN1CC[C@H](c2c(O)cc(O)c3c(=O)cc(-c4ccccc4Cl)oc23)[C@H](O)C1 [Flavopiridol HCl] | 0.222
16 | CNC(=O)c1cc(Oc2ccc(NC(=O)Nc3ccc(Cl)c(C(F)(F)F)c3)cc2)ccn1 [Sorafenib Tosylate] | -0.44
17 | CCn1c(N)c(C(=O)NC)c(=O)c2ccc(C#CC(C)(O)COC)nc21 (stereo not given) | 0.0292
18 | CN(C)C/C=C/C(=O)Nc1cc2c(Nc3ccc(F)c(Cl)c3)ncnc2cc1O[C@H]1CCOC1 [Afatinib (BIBW2992)] | -1.66
19 | O=C(Nc1c[nH]nc1-c1nc2ccc(CN3CCOCC3)cc2[nH]1)NC1CC1 | 0.115
20 | C=CC(=O)Nc1cccc(Nc2nc(Nc3ccc(NC4CN(CCF)C4)cc3OC)ncc2C(F)(F)F)c1 | -0.839

Row | SMILES | difference in log2 fold change of viability
21 | C[S+]([O-])c1ccc(-c2nc(-c3ccc(F)cc3)c(-c3ccncc3)[nH]2)cc1 (stereo not given) | -0.00802
22 | COc1ccc(S(=O)(=O)N(C(C)=O)c2ccccc2/C=C/c2cc[n+]([O-])cc2)cc1 | 0.0942
23 | Cc1c(F)cc(C(=O)NC2CC2)cc1-c1ccc(C(=O)NCC(C)(C)C)cn1 | -0.0149
24 | C[C@@H](N)[C@H]1CC[C@H](C(=O)Nc2ccncc2)CC1 | 0.511
25 | NC(=O)Nc1sc(-c2ccc(F)cc2)cc1C(N)=O | -0.89
26 | Cc1ccc(S(=O)(=O)/C=C/C#N)cc1 | -0.118
27 | CCN1/C(=C/C(C)=O)Sc2ccc(OC)cc21 | -0.074
28 | CNC(=O)CN1CCC(Oc2cc3c(Nc4cccc(Cl)c4F)ncnc3cc2OC)CC1 [Sapitinib (AZD8931)] | -0.745
29 | CCN1CCN(Cc2ccc(C(=O)Nc3ccc(C)c(Oc4ccc5c(c4)CC(=O)N5)c3)cc2C(F)(F)F)CC1 | -0.078
30 | CCCS(=O)(=O)Nc1ccc(F)c(C(=O)c2c[nH]c3ncc(-c4ccc(Cl)cc4)cc23)c1F [Vemurafenib (PLX4032, RG7204)] | 0.336
31 | O=C(Nc1ccc(-c2ccnc(Nc3ccc(N4CCOCC4)cc3)n2)cc1)C1CCCN1 (stereo not given) | 0.201
32 | Cc1ccc(F)c(NC(=O)Nc2ccc(-c3cccc4[nH]nc(N)c34)cc2)c1 [Linifanib (ABT-869)] | 0.386
33 | Cc1nc(N)sc1-c1ccnc(Nc2ccc(N3CCOCC3)cc2)n1 | 0.455
34 | CC[C@H](CO)Nc1nc(NCc2ccccc2)c2ncn(C(C)C)c2n1 [Roscovitine (Seliciclib,CYC202)] | 0.0426
35 | CCCCCCCCCCCCc1ccc(S(=O)(=O)Nc2nncs2)cc1 | 0.132
36 | C=CC(=O)Nc1cccc(Nc2nc(Nc3ccc(N4CCN(C(C)=O)CC4)cc3OC)ncc2C(F)(F)F)c1 [Rociletinib (CO-1686, AVL-301)] | -0.172
37 | CO[C@H]1C[C@@H]2CC[C@@H](C)[C@@](O)(O2)C(=O)C(=O)N2CCCC[C@H]2C(=O)O[C@H]([C@H](C)C[C@@H]2CC[C@@H](OP(C)(C)=O)[C@H](OC)C2)CC(=O)[C@H](C)/C=C(\C)[C@@H](O)[C@@H](OC)C(=O)[C@H](C)C[C@H](C)/C=C/C=C/C=C/1C [Ridaforolimus (Deforolimus, MK-8669)] | 0.419
38 | CCn1c(-c2nonc2N)nc2c(C#CC(C)(C)O)ncc(OC[C@H]3CCCNC3)c21 | 0.00672
39 | Cc1ccc(NC(=O)c2cccc(N(C)C)c2)cc1NC(=O)c1ccc(O)cc1 | 0.402
40 | COCC(=O)NC/C=C/c1ccc2ncnc(Nc3ccc(Oc4ccc(C)nc4)c(C)c3)c2c1 | 0.0049
